This excerpt belongs to a sample that is enriched for the strongest signals.
Experiments:
Assay in all cases: glycan array binding signal (z-score within array); higher = stronger binding
Conditions in all cases: glycan notation: IUPAC condensed, linker removed
[1] = target: Fuc(a1-2)Gal(b1-3)[Fuc(a1-4)]GlcNAc
Procedure, shortened: (§1)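 The binding signal is a Z-score computed within each array and averaged over linkers. Arrays of the same protein sequence at different concentrations or buffers were also averaged together. Data originate from 3228 arrays in the Consortium for Functional Glycomics database, kept only where the protein sequence was available.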

[2] = target: Fuc(a1-3)[Gal(b1-4)]Glc6S
Procedure, shortened: as §1

[3] = target: Fuc(a1-3)[Gal(b1-4)]GlcNAc(b1-4)Gal(b1-4)[Fuc(a1-3)]GlcNAc
Procedure, shortened: as §1

[4] = target: Fuc(a1-3)[Gal3S(b1-4)]Glc6S
Procedure, shortened: as §1

[5] = target: Fuc(a1-3)[Gal3S(b1-4)]GlcNAc6S
Procedure, shortened: as §1

Gal(a1-6)Glc = target: Gal(a1-6)Glc
Procedure, shortened: as §1

Gal(b1-3)Gal = target: Gal(b1-3)Gal
Procedure, shortened: as §1

Gal(b1-4)Glc6S = target: Gal(b1-4)Glc6S
Procedure, shortened: as §1

[6] = target: Gal(b1-4)GlcNAc(b1-3)Gal(b1-4)[Fuc(a1-3)]GlcNAc(b1-3)Gal(b1-4)[Fuc(a1-3)]GlcNAc
Procedure, shortened: as §1

[7] = target: Gal(b1-4)GlcNAc(b1-6)Gal(b1-4)GlcNAc
Procedure, shortened: as §1

Gal3S(b1-3)GlcNAc = target: Gal3S(b1-3)GlcNAc
Procedure, shortened: as §1

[8] = target: Gal3S(b1-3)[Fuc(a1-4)]GlcNAc
Procedure, shortened: as §1

Gal3S6S(b1-4)GlcNAc6S = target: Gal3S6S(b1-4)GlcNAc6S
Procedure, shortened: as §1

Gal6S(b1-4)GlcNAc = target: Gal6S(b1-4)GlcNAc
Procedure, shortened: as §1

[9] = target: GlcNAc(b1-4)Gal(b1-4)GlcNAc
Procedure, shortened: as §1

[10] = target: Man(a1-2)Man(a1-3)[Man(a1-6)]Man(a1-6)[Man(a1-2)Man(a1-3)]Man(b1-4)GlcNAc(b1-4)GlcNAc
Procedure, shortened: as §1

[11] = target: Man(a1-3)[Man(a1-6)]Man(a1-6)[Man(a1-3)]Man
Procedure, shortened: as §1

[12] = target: Man(a1-3)[Man(a1-6)]Man(b1-4)GlcNAc(b1-4)GlcNAc
Procedure, shortened: as §1

[13] = target: Neu5Ac(a2-3)Gal(b1-3)GalNAc
Procedure, shortened: as §1

[14] = target: Neu5Ac(a2-3)Gal(b1-3)GalNAc(b1-3)Gal(b1-4)GlcNAc
Procedure, shortened: as §1

[15] = target: Neu5Ac(a2-3)Gal(b1-3)GlcNAc
Procedure, shortened: as §1

[16] = target: Neu5Ac(a2-3)Gal(b1-3)[Neu5Ac(a2-3)Gal(b1-4)]GlcNAc
Procedure, shortened: as §1

[17] = target: Neu5Ac(a2-3)Gal(b1-4)GlcNAc(b1-3)Gal(b1-4)GlcNAc
Procedure, shortened: as §1

[18] = target: Neu5Ac(a2-3)Gal(b1-4)[Fuc(a1-3)]GlcNAc6S
Procedure, shortened: as §1

[19] = target: Neu5Ac(a2-3)Gal6S(b1-4)[Fuc(a1-3)]GlcNAc
Procedure, shortened: as §1

[20] = target: Neu5Ac(a2-3)[GalNAc(b1-4)]Gal(b1-4)Glc
Procedure, shortened: as §1

[21] = target: Neu5Ac(a2-8)Neu5Ac(a2-8)Neu5Ac(a2-3)[GalNAc(b1-4)]Gal(b1-4)Glc
Procedure, shortened: as §1

[22] = target: Neu5Ac9Ac(a2-6)Gal(b1-4)GlcNAc
Procedure, shortened: as §1

[23] = target: Fuc(a1-2)[Gal(a1-3)]Gal(b1-4)[Fuc(a1-3)]GlcNAc
Procedure, shortened: as §1

[24] = target: Fuc(a1-3)[Gal(b1-4)]GlcNAc(b1-3)Gal(b1-3)[Fuc(a1-4)]GlcNAc
Procedure, shortened: as §1

Fuc(a1-4)GlcNAc = target: Fuc(a1-4)GlcNAc
Procedure, shortened: as §1

[25] = target: Gal(a1-3)[Gal(a1-4)]Gal(b1-4)GlcNAc
Procedure, shortened: as §1

Gal(a1-4)GlcNAc = target: Gal(a1-4)GlcNAc
Procedure, shortened: as §1

Gal(b1-2)Gal = target: Gal(b1-2)Gal
Procedure, shortened: as §1

[26] = target: Gal(b1-4)GlcNAc(b1-6)[Gal(b1-3)]GalNAc
Procedure, shortened: as §1

[27] = target: Man(a1-2)Man(a1-6)[Man(a1-3)]Man(a1-6)[Man(a1-2)Man(a1-2)Man(a1-3)]Man
Procedure, shortened: as §1

Man(a1-3)[Man(a1-6)]Man = target: Man(a1-3)[Man(a1-6)]Man
Procedure, shortened: as §1

[28] = target: Man(a1-3)[Man(a1-6)]Man(a1-6)[Man(a1-2)Man(a1-3)]Man(b1-4)GlcNAc(b1-4)GlcNAc
Procedure, shortened: as §1

[29] = target: Man(a1-3)[Man(a1-6)]Man(a1-6)[Man(a1-3)]Man(b1-4)GlcNAc(b1-4)GlcNAc
Procedure, shortened: as §1

[30] = target: Neu5Ac(a2-3)Gal(b1-3)GalNAc6S
Procedure, shortened: as §1

[31] = target: Neu5Ac(a2-3)Gal6S(b1-4)GlcNAc
Procedure, shortened: as §1

[32] = target: Neu5Ac(a2-3)[GalNAc(b1-4)]Gal(b1-4)GlcNAc
Procedure, shortened: as §1

[33] = target: Neu5Ac(a2-6)Gal(b1-4)GlcNAc
Procedure, shortened: as §1

[34] = target: Neu5Ac(a2-6)Gal(b1-4)GlcNAc(b1-2)Man(a1-6)[Gal(b1-4)GlcNAc(b1-2)Man(a1-3)]Man(b1-4)GlcNAc(b1-4)GlcNAc
Procedure, shortened: as §1

[35] = target: Neu5Ac(a2-8)Neu5Ac(a2-8)Neu5Ac(a2-8)Neu5Ac(a2-3)[GalNAc(b1-4)]Gal(b1-4)Glc
Procedure, shortened: as §1

[36] = target: Neu5Gc(a2-3)Gal(b1-4)GlcNAc
Procedure, shortened: as §1

B1: L-Selectin (Homo sapiens), P14151 (protein)
chain: MIFPWKCQSTQRDLWNIFKLWGWTMLCCDFLAHHGTDCWTYHYSEKPMNWQRARRFCRDNYTDLVAIQNKAEIEYLEKTLPFSRSYYWIGIRKIGGIWTWVGTNKSLTEEAENWGDGEPNNKKNKEDCVEIYIKRNKDAGKWNDDACHKLKAALCYTASCQPWSCSGHGECVEIINNYTCNCDVGYYGPQCQFVIQCEPLEAPELGTMDCTHPLGNFSFSSQCAFSCSEGTNLTGIEETTCGPFGNWSSPEPTCQVIQCEPLSAPDLGIMNCSHPLASFSFTSACTFICSEGTELIGKKKTICESSGIWSNPSPICQKLDKSFSMIKEGDYNPLFIPVAVMVTAFSGLAFIIWLARRLKKGKKSKRSMNDPY
In the case of B1, the “glycan array binding signal (z-score)” value [1] is reported as -0.36, the “glycan array binding signal (z-score)” value [2] is reported as 0.137 and the “glycan array binding signal (z-score)” value [3] is reported as -0.145. For the same binder, the “glycan array binding signal (z-score)” value [4] was 6.9, the “glycan array binding signal (z-score)” value [5] was 8.15 and the “glycan array binding signal (z-score)” value (Gal(a1-6)Glc) was 0.48. For the same binder, the “glycan array binding signal (z-score)” value (Gal(b1-3)Gal) was -0.315, the “glycan array binding signal (z-score)” value (Gal(b1-4)Glc6S) was 0.942 and the “glycan array binding signal (z-score)” value [6] was -0.38. The “glycan array binding signal (z-score)” value [7] was -0.336, the “glycan array binding signal (z-score)” value (Gal3S(b1-3)GlcNAc) was -0.333 and the “glycan array binding signal (z-score)” value [8] was 3.08. For the same binder, the “glycan array binding signal (z-score)” value (Gal3S6S(b1-4)GlcNAc6S) was 4.59, the “glycan array binding signal (z-score)” value (Gal6S(b1-4)GlcNAc) was -0.078 and the “glycan array binding signal (z-score)” value [9] was 0.119. For the same binder, the “glycan array binding signal (z-score)” value [10] was -0.024, the “glycan array binding signal (z-score)” value [11] was -0.198 and the “glycan array binding signal (z-score)” value [12] was -0.246. For the same binder, the “glycan array binding signal (z-score)” value [13] was 0.005, the “glycan array binding signal (z-score)” value [14] was -0.116 and the “glycan array binding signal (z-score)” value [15] was -0.147. The “glycan array binding signal (z-score)” value [16] was -0.044, the “glycan array binding signal (z-score)” value [17] was -0.338 and the “glycan array binding signal (z-score)” value [18] was 9.18. For the same binder, the “glycan array binding signal (z-score)” value [19] was -0.028, the “glycan array binding signal (z-score)” value [20] was -0.363 and the “glycan array binding signal (z-score)” value [21] was -0.314. The “glycan array binding signal (z-score)” value [22] was 0.073.

B2: HFR-1 (Triticum aestivum) (protein)
chain: MSPQSFTLETTTTTPAAKGSDPSYFQSAPACHEMIQHKELLLHLYAYQNVQKTPDANQAVIVESKRPECFGILAANDWTVYDGPAHNANLVAHAQGLHLGASMAKENWFICFNMVFVNQRFTGSSFKVMGDFQGTAHNGEWAIVGGTGEFAYAQGVIAFKKTQQSERNARMELHVRAMCLSFLRPLLSLGDGSAVAKIGPWGKMSGELLDIPSTPQRLERITIRHGVVIDSLAFSFIDKAGEPYNVGPWGGRRGDNKDTIELAPSEIVTEVSGTVGIFAEDNVEYNAIASLTITTNHRPYGPFGETQSTPFSVPVQDNNNIVGFFACAGKYVEALGVYVRSPVST
In the case of B2, the “glycan array binding signal (z-score)” value [1] is reported as -0.201, the “glycan array binding signal (z-score)” value [23] is reported as -0.225 and the “glycan array binding signal (z-score)” value [24] is reported as -0.224. The “glycan array binding signal (z-score)” value [3] was -0.165, the “glycan array binding signal (z-score)” value (Fuc(a1-4)GlcNAc) was -0.057 and the “glycan array binding signal (z-score)” value [25] was -0.199. The “glycan array binding signal (z-score)” value (Gal(a1-4)GlcNAc) was -0.22, the “glycan array binding signal (z-score)” value (Gal(b1-2)Gal) was 0.042 and the “glycan array binding signal (z-score)” value [26] was -0.206. For the same binder, the “glycan array binding signal (z-score)” value [27] was -0.214, the “glycan array binding signal (z-score)” value (Man(a1-3)[Man(a1-6)]Man) was 4.93 and the “glycan array binding signal (z-score)” value [28] was 6.43. For the same binder, the “glycan array binding signal (z-score)” value [11] was 7.26, the “glycan array binding signal (z-score)” value [29] was 7.87 and the “glycan array binding signal (z-score)” value [12] was 5.48. For the same binder, the “glycan array binding signal (z-score)” value [30] was -0.218, the “glycan array binding signal (z-score)” value [31] was -0.213 and the “glycan array binding signal (z-score)” value [20] was -0.024. For the same binder, the “glycan array binding signal (z-score)” value [32] was -0.165, the “glycan array binding signal (z-score)” value [33] was -0.223 and the “glycan array binding signal (z-score)” value [34] was -0.222. The “glycan array binding signal (z-score)” value [35] was 0.01 and the “glycan array binding signal (z-score)” value [36] was -0.221.

— the supplement of paper PMC8728848
